# Screening results: PubChem BioAssay, Buhrlage Lab, Dana-Farber Cancer Institute and Novartis Institutes for BioMedical Research (Cambridge, Mass)
# USP10 block – inhibitors of human USP10 deubiquitinase | AID 1645856, 2021 | inhibition, % at 20 µM | purified USP10, Ub-rhodamine fluorescence, 60 min | hit rate 1.1% among 47,000
# OTUD3 block – inhibitors of human OTUD3 deubiquitinase; purified OTUD3, Ub-rhodamine fluorescence, 2 h; inhibition, % at 25 µM; hit rate 0.7% among 47,000
# UCHL1 block – inhibitors of human UCHL1 deubiquitinase. Ubiquitin carboxyl-terminal hydrolase isozyme L1 (Homo sapiens), P09936. purified UCHL1, Ub-rhodamine cleavage fluorescence. inhibition, % at 20 µM. hit rate 0.2% among 47,000
# USP7 inh – inhibitors of human USP7 deubiquitinase | hit rate 0.3% among 47,000 | inhibition, % at 20 µM | Ubiquitin carboxyl-terminal hydrolase 7 (Homo sapiens), Q93009 | AID 1645854, 2021 | purified USP7, Ub-rhodamine cleavage fluorescence
# Starred values were filed as active, the others as inactive. A selection: hits, their analogues and other compounds. The true share with any hit is near 1.8%. Cut-off read from the data, not from the text of the source: active = inhibition above about 30%; inactive = the rest.
SMILES,USP10 block,OTUD3 block,UCHL1 block,USP7 inh
COc1cc2c(=O)n(CC3CCCO3)c(=O)n(CC(=O)Nc3ccc4c(c3)OCCO4)c2cc1OC (stereo not given),-1.4,15.1,2.0,6.3
O=C(Nc1ccccc1C(F)(F)F)c1cccc(S(=O)(=O)Nc2cc(C(F)(F)F)ccc2Cl)c1,42.7*,3.3,0.8,-0.7
COc1ccccc1-n1nnc(C(=O)Nc2cccc(C)c2C)c1C,0.1,9.5,3.8,4.4
Cc1ccc2c(c1)c1ncn(Cc3nc(C)no3)c(=O)c1n2CC(=O)NCc1ccccc1,30.0*,22.8,6.7,-4.9
CS(=O)(=O)c1cccc(-c2nnc(NC(=O)c3ccc(Cc4ccccc4)cc3)o2)c1,40.7*,13.4,7.9,12.3
O=C1CC(C(=O)Nc2ccc3c(c2)OCO3)n2nc(SCc3ccccc3)nc2N1 (stereo not given),33.1*,8.7,5.1,12.3
Cc1ccc(Cl)cc1NC(=O)Cn1c(=O)n(CCC(=O)NCc2ccco2)c(=O)c2ccccc21,56.4*,15.1,5.4,-9.8
COc1ccc(-n2ccn3c(CCC(=O)NCc4ccccc4)nnc3c2=O)cc1,2.5,2.4,-0.9,3.1
Cc1ccc(S(=O)(=O)Nc2cccc(C#N)c2)cc1C,3.7,-0.8,1.4,3.3
O=C(c1cc(F)ccc1-n1cnnn1)N1CCN(C/C=C/c2ccccc2)CC1,-0.1,15.2,2.4,3.0
COc1ccc(-c2ccc3cc(C(=O)O)ccc3c2)cc1C12CC3CC(CC(C3)C1)C2,80.2*,6.4,5.2,-13.5
O=C1C[C@@H](O)[C@H](O)[C@@]23O[C@@]12C1(Oc2cccc4cccc(c24)O1)[C@@H]1O[C@@H]1[C@@H]3O,-4.6,33.1*,0.2,-24.0
CC1(C)Cc2nc(-c3ccccc3)nc(SCC(=O)Nc3ccccc3)c2CO1,5.7,-0.4,-0.1,3.6
Cc1ccc(NC(=O)Nc2ccc(C)n(CC(=O)Nc3cc(C)ccc3C)c2=O)cc1,39.1*,45.8*,0.0,17.2
O=C(Nc1ccccc1Cl)c1csc(Cc2c(Cl)cccc2Cl)n1,15.6,20.0,4.7,10.1
O=C(c1cnc2oc3ccccc3c2c1)c1ccccc1O,-1.6,5.4,1.3,1.0
CNC(=O)c1c2n(c3ncccc13)CCN(S(=O)(=O)c1ccc(-c3ccccc3)cc1)C2,34.4*,-1.3,0.0,7.3
O=C(Nc1ccccc1-c1nc2ccccc2[nH]1)c1sc2ccccc2c1Cl,32.9*,-7.9,2.8,32.0*
C[C@@H]1CO[C@@H]2C3=C(C(=O)C=CC3=O)[C@H]3OC(=O)[C@@H]4CCC5[C@@H]1CCC52C34 (stereo not given in full),33.7*,58.9*,11.1,-34.0
CCCCCC1OC(=O)c2c(C)cccc2Oc2ccc(O)c(C=O)c2/C=C/C1O (stereo not given),30.6*,44.8*,40.6*,-98.4
O=C(CCn1c(=O)c2ccccc2n(Cc2ccc([N+](=O)[O-])cc2)c1=O)NCc1ccco1,20.0,12.7,2.1,-10.6
CC(C)(C)C(=O)Nc1ccc(C(=O)Nc2cccc(-c3nnc(-c4ccccc4)o3)c2)cc1,37.7*,18.0,1.1,7.2
CNc1nc(N2CCCCCC2)nc(N(c2ccccc2)c2ccccc2)n1,2.9,2.1,6.6,-5.4
O=C(Cc1ccccc1F)Nc1nc(-c2ccco2)c(-c2ccco2)s1,-11.9,57.5*,-58.8,-90.9
Cc1ccc2cc(-c3noc(CCC(=O)NC4CCCC4)n3)c(=O)[nH]c2c1,46.6*,13.2,8.8,41.0*
SMILES,USP10 block,OTUD3 block,UCHL1 block,USP7 inh
COc1ccccc1CNC(=O)C1c2ccccc2C(=O)N1Cc1ccc(C)cc1 (stereo not given),3.7,51.9*,3.4,-12.2
CN1CCN(c2ccccc2NC(=O)C(Sc2ccccc2)c2ccccc2)CC1 (stereo not given),1.3,-11.1,3.5,-31.0
COc1ccc(NC(=O)c2oc(=O)c3ccccc3c2-c2ccccc2)cc1Cl,7.5,-0.2,6.4,10.1
COc1ccc(OC)c(-c2cn3ccn(-c4ccc(F)c(Cl)c4)c(=O)c3n2)c1,30.5*,21.2,22.1,-57.2
CCN(CC)C(=O)C1Cn2ccnc2C2(CCN(S(=O)(=O)c3cccc(C)c3)CC2)O1 (stereo not given),-1.0,7.7,0.4,4.3
O=C(CCn1c(=O)c2ccccc2n(Cc2ccc(F)cc2Cl)c1=O)NCc1ccco1,40.0*,18.6,4.5,-7.9
CCn1nc(C)c(CNC(=O)c2[nH]c3ccc(C)cc3c2NC(=O)c2cccc(C)c2)c1C,-2.4,71.0*,7.3,15.8
O=C(COC(=O)c1cc(Cl)c2c(c1)OCO2)Nc1ccc2[nH]c(=O)[nH]c2c1,29.3,30.7*,2.3,-34.7
CC(=O)c1ccc(NC(=O)CSc2nc(-c3ccccc3)nc3c2COC(C)(C)C3)cc1,34.0*,30.5*,2.4,10.3
COc1ccc(CCNC(=O)C23CC4CC(CC(C4)C2)C3)cc1OC,3.2,11.8,0.3,1.1
Cc1ccc(C)c(NC(=O)Cn2ccc3ccn(C)c3c2=O)c1,0.2,0.0,-1.7,-0.6
Cc1ccc(CNC(=O)CCCCCn2c(=O)c3sccc3n(CC(=O)c3ccc(Cl)cc3)c2=O)cc1,-4.4,10.0,-7.6,8.7
COc1ccccc1CNC(=O)CCCCn1c(=O)c2ccccc2n(Cc2ccc(C)cc2)c1=O,35.3*,22.0,0.0,8.5
CCOc1ccc(N2C(=O)N(c3ccccc3C)C3CS(=O)(=O)CC32)cc1 (stereo not given),0.5,-3.0,-1.6,-2.4
Cc1ccccc1-c1nnc2sc(COc3ccc(Cl)cc3)nn12,26.4,36.9*,4.9,8.1
CCc1noc(-c2ccc(-n3ncc(C(=O)N4CCCC(C)C4)c3C)nc2)n1 (stereo not given),0.0,7.7,2.8,0.1
Cc1ccc(S(=O)(=O)N2CCC(n3cnc4ccc(C)cc4c3=O)CC2)cc1,2.4,1.6,6.8,7.8
Cc1cc(NC(=O)Cn2c(=O)n(CCCCC(=O)NCc3ccco3)c(=O)c3ccccc32)ccc1Br,59.6*,18.4,0.9,5.1
Cc1nc(-c2ccc(C(=O)Nc3cccc(F)c3)cc2)cs1,1.0,1.3,0.8,7.5
COc1ccc(CC(=O)Nc2nc(-c3ccco3)c(-c3ccco3)s2)cc1,-12.9,62.0*,-93.9,-139.8
Cc1c(CC(=O)N2CCN(c3ccc(Cl)cc3)CC2)c(=O)oc2cc(O)c(Cl)cc12,5.6,11.5,-3.0,2.0
Cc1ccccc1C(=O)NCCn1cc(SCC(=O)Nc2ccc3c(c2)OCCO3)c2ccccc21,8.7,44.4*,4.4,6.7
O=C(Nc1cccc(Cl)c1)c1cc(-c2cccnc2)n[nH]1,46.7*,1.2,4.9,7.8
COc1ccc(-n2ccc3nc(N4CCCC4)ncc3c2=O)cc1,-2.9,5.9,-0.1,1.2
Cc1nc(-c2ccc3c(c2)nnn3CCN2CCOCC2)no1,-0.6,40.8*,-0.3,3.9
COc1cccc(NS(=O)(=O)c2cc(C(=O)N3CCCCC3)ccc2NCc2ccccc2OC)c1,2.9,-16.4,-1.6,-0.9
